# Measured values reported in PubChem BioAssay (NCI).
# Where “and” joins values, the source holds several entries; their conditions need not be identical. Identical values can stand only once. This is part of a sample that, as a whole, favours compounds with a hit. Of some 83,000 tested, about 20% had one in any assay.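 Step 1: grow cells in 96-well plates. Step 2: add test compound at a single concentration. Step 3: incubate 48 h. Step 4: record percent growth.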 Unmarked numbers belong to inactive results. Calls of active or inactive are those of the source. The calls were made as follows: active = growth percent below 10; inactive = the rest.
# System: UACC-62 melanoma
# Experiment: NCI-60 one-dose screen, 48 h (100 = growth as untreated, 0 = no growth, -100 = all killed)
# Details: 10 µM unless noted
row,Structure (SMILES),growth
1,CC(C)O/N=C/c1cc(NC(=S)OC(C)C)ccc1Cl,13.4% [100 µM] and 21.6% [100 µM]
2,COc1ccc(/C=C2/NC(=S)N=C2Cl)cc1,82.8% [100 µM] and 23.4% [100 µM]
3,C=C1C(=O)O[C@@H]2C[C@@]3(C)CC(=O)C=C(C)[C@@H]3C[C@H]12,-95.6% [100 µM] (active) and -86.6% [100 µM] (active)
4,CC1CC(C(=O)OC2OC(COC3OC(CO)C(OC4OC(C)C(O)C(O)C4O)C(O)C3O)C(O)C(O)C2O)C2CCC3(C)C(=CCC4(C)C3CCC3C(C)(CO)C(O)C(O)CC34C)C2C1C (centres undefined),-93.3% [100 µM] (active) and -100% [100 µM] (active)
5,CCC1OC2(C)CC(C#N)(C#N)C1(C#N)C(=N)O2 (centres undefined),34.6% [100 µM]
6,CCCCCCCCOC(=O)C12Oc3ccc(-c4ccc5c(c4O)C(O)=C4C(=O)CC(C)C(O)C4(C(=O)OCCCCCCCC)O5)c(O)c3C(O)=C1C(=O)CC(C)C2O (centres undefined),-66.7% [100 µM] (active) and -97.2% [100 µM] (active)
7,Cc1ccc(NC(=O)/C(Cc2cc(=O)oc3cc(O)ccc23)=N\NC(C)(C)C)cc1C,87.9% [100 µM] and 92.2% [100 µM]
8,CCOC(=O)C(=O)C(CCC(=O)c1ccc2ccccc2c1O)C(=O)OCC (centres undefined),85.4% [100 µM] and 81.5% [100 µM]
9,C[N+](C)(CCNC(=O)c1cccc2cc3ccccc3nc12)Cc1ccc([N+](=O)[O-])s1,63.1% [25 µM] and 28.9% [25 µM]
